Reference: article PMC4336329 (PLoS ONE, 2015)
Hit rate of the full screen: of about 310,000 compounds, about 14,000 (4.5%) showed an effect of 50% or more. The effect is printed as a negative number. This excerpt belongs to a sample that is enriched for strong results.

target: human ether-à-go-go-related gene (hERG) potassium channel (human, UniProt Q12809); assay: primary screen, population patch clamp on CHO cells stably expressing hERG; higher = less effect of the substance
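Also: peak tail current of the secondary pulse compared with the same well before compound.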

Chain of human ether-à-go-go-related gene (hERG) potassium channel (Q12809 whole entry, looked up): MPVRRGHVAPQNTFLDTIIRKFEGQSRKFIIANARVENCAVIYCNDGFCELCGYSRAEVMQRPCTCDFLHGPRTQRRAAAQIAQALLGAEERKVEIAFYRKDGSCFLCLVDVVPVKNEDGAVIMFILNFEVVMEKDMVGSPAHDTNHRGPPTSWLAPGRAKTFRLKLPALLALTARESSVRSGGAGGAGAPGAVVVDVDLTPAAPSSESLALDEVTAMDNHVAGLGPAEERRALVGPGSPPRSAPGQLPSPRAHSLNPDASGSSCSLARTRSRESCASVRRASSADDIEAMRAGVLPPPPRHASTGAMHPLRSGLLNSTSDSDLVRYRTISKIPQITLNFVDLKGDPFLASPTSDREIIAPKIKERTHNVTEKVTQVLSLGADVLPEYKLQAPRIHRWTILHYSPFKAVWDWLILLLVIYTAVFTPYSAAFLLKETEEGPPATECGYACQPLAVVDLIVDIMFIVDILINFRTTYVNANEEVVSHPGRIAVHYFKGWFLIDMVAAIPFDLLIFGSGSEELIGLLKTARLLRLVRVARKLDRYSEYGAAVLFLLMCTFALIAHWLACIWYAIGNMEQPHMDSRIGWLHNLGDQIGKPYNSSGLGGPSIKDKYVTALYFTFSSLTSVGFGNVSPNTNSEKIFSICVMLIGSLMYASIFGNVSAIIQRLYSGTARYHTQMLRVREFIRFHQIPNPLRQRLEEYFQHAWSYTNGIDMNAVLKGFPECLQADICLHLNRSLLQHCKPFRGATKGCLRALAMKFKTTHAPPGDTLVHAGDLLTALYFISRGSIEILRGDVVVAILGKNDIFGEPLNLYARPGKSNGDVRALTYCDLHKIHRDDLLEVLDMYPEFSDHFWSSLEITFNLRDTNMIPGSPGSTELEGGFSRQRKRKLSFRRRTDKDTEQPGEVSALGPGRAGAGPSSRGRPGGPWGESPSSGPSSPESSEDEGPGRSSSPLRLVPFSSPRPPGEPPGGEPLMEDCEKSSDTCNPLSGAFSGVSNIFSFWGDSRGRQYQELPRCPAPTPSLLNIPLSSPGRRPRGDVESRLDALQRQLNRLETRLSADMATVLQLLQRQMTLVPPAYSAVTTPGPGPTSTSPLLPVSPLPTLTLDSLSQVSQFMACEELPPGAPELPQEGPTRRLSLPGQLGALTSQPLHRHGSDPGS

SMILES	hERG current change (%, negative = inhibition) at 10uM
O=C(CCN1C(=O)c2ccccc2C1=O)OCN1C(=O)c2ccccc2C1=O	-11.5%
Cc1ccccc1C(=O)NC1CCN(Cc2nnnn2C(C)(C)C)CC1	17.7%
N#Cc1ccc(C2=CC(=O)C[C@H](c3ccc(F)cc3)C2)cc1	-72.1%
COc1ccc(CNC(=O)c2cc(-c3cccs3)on2)cc1	-2.38%
OCCN1CCN(c2nc(-c3ccccc3)c3cc(Cl)ccc3n2)CC1	-26.2%
COc1cc(C(=O)NC2CCCC2)c(Br)c(OC)c1OC	7.61%
Cc1cccc(N2CC(C(=O)OCc3ccc([N+](=O)[O-])cc3)CC2=O)c1 (stereo not drawn)	-64%
CC(=O)c1ccc(NC(=S)N(C)C2CCN(C)CC2)cc1	-4.16%
COc1cc2c(cc1OC)CN(C(=S)Nc1ccc(OC(F)F)cc1)CC2	-38.8%
COc1cccc(C2CC(=O)C3=C(C2)Nc2ccccc2N(C(=O)CCC(=O)O)C3c2ccc(F)cc2)c1 (stereo not drawn)	5.1%
O=C(COc1ccccc1)Nc1nc2cc3c(cc2s1)OCCO3	7.49%
CC(C)CSc1nsc(N)n1	23.1%
COCCNC(=O)c1cc(S(=O)(=O)N2CCCCC2)ccc1N1CCOCC1	1.23%
O=C(O)c1nc(-c2ccccc2)n(-c2ccccc2)n1	4.87%
O=C(NCCN1CCOCC1)c1ccccc1N1C(=O)[C@@H]2Cc3c([nH]c4ccccc34)C(c3ccccc3)N2C1=O (stereo partly drawn)	-20.4%
Cc1c(OC(C)C(=O)NCC(O)c2ccccc2)ccc2c3c(c(=O)oc12)CCC3 (stereo not drawn)	-13.3%
Cc1ccc(Cl)cc1NC(=O)CN1CCN(C(=O)C2CCCO2)CC1 (stereo not drawn)	-29.8%
CCc1ccc(NC(=O)CSc2nc(=O)n(CCN(C)C)c3c2CCCC3)cc1	-24.2%
COc1ccc(C(=O)C2CCCN(Cc3cccn3-c3ccccn3)C2)cc1F (stereo not drawn)	-78.5%
Cc1ccc(NC(=O)/C(=C\c2cccnc2)NC(=O)c2ccco2)cc1	-28.5%
CNC(=S)Nc1cc(C)ccc1OC(F)F	2.85%
COC(=O)c1ccc(N2CCN(C)CC2)c(NC(=O)c2cccs2)c1	-8.75%
C#CCOc1ccc(/C=C2\SC(=S)N(Cc3cccnc3)C2=O)cc1	15.9%
Cc1ccc(Cl)c(OCC(=O)NC2CCN(Cc3ccccc3)CC2)c1	-115%
CCOC(=O)N1CCN(C(=O)/C(=C\c2cccs2)NC(=O)c2cccs2)CC1	-71.8%
CN1CCN(C(c2cccs2)c2nnnn2Cc2ccc(F)cc2)CC1.Cl (stereo not drawn)	-13.1%
O=C(Nc1ccc(Cl)cn1)c1ccc(Br)c(S(=O)(=O)N2CCCCC2)c1	18.7%
